Bioassay records: PubChem BioAssay, National Center for Advancing Translational Sciences (NCATS)
Sampled rows, rich in hits. Any-hit rate of the full collection: about 19%.
TDP1 cell CPT: qHTS for Inhibitors of human tyrosyl-DNA phosphodiesterase 1 (TDP1): qHTS in cells in presence of CPT. Potency, µM (highest dose often 46.2 µM), most hits filed as inhibitors. chicken DT40 Tdp1-/-;hTDP1 cells + 20 nM CPT, ATP luminescence, 48 h. 12% of 420,000 active; note: nearly all actives have a fitted effect of over 55% in size
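Cell growth measured by CellTiter-Glo luminescence after a minimum 48 h, 37 C compound exposure with 20 nM CPT in Tdp1-knockout DT40 cells stably expressing hTDP1, seeded 400/well; qHTS titration format.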
TDP1 cell noCPT: qHTS for Inhibitors of human tyrosyl-DNA phosphodiesterase 1 (TDP1): qHTS in cells in absence of CPT | Potency, µM (doses to about 46.2 µM), most hits filed as inhibitors | 15% of 420,000 active | DT40 Tdp1-/- hTDP1 cells, no CPT, ATP luminescence, 48 h; note: nearly all actives have a fitted effect of over 55% in size
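Cells were dispensed at 400 per well, compounds added by pin tool, plates incubated ≥48 hr at 37 °C, then CellTiter-Glo added for 30 min at room temperature before luminescence reading. Line: DT40 Tdp1-/- complemented with hTDP1; camptothecin omitted.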
HT1080NT lethal: qHTS for induction of synthetic lethality in tumor cells producing 2HG: qHTS for the HT-1080-NT fibrosarcoma cell line; Potency, µM (doses to about 46.1 µM), hits mostly cytotoxic; 1.6% of 360,000 active; AID 686970, 2013; HT-1080-NT fibrosarcoma viability, CellTiter-Glo ATP luminescence, 48 h;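 note: NT is the 2HG producing partner of a matched IDH1 knockdown line; nearly all actives have a fitted effect of over 55% in size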
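A 48-hour cytotoxicity screen used HT-1080-NT cells plated 2 hours before compound delivery. ATP-based CellTiter-Glo luminescence measured viability, normalized to DMSO and no-cell controls.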
IL1B secr inh: qHTS for Inhibitors of Inflammasome Signaling: IL-1-beta AlphaLISA Primary Screen; 4.7% of 360,000 active; activity change, % at 57.5 µM; THP-1 LPS/ATP IL-1B secretion, AlphaLISA, 16 h; hits give low values; in the data active = activity change below about -50%; inconclusive = mostly about -30% to -49%
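Secreted IL-1B measured by AlphaLISA bead assay after 16 h compound exposure of THP-1 cells; compounds (final up to 57.5 uM) added 1 h before LPS (250 ng/mL) and ATP (1.25 mM) stimulation; lower signal means less secretion.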
HT1080 IDH1KD tx: qHTS for induction of synthetic lethality in tumor cells producing 2HG: qHTS for the HT-1080-IDH1KD cell line. HT-1080 IDH1 knockdown viability, ATP luminescence, 48 h. Potency, µM (top dose mostly 46.1 µM), hits mostly cytotoxic. 2% of 360,000 active. AID 686971, 2013
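CellTiter-Glo luminescence after 48 h compound exposure at 37 degrees C of IDH1-knockdown HT-1080 cells in 5% FBS RPMI. %Activity scaled between DMSO wells and cell-free media wells, with curves fitted and assigned curve classes.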
Hits are given with their value; [ ] = remark or other dose. Unless noted, calls come from the whole dose curve; as a rule, active = well fitted curve in the direction sought with a large enough effect; inconclusive = small, poorly fitted or top-dose-only effect, or another doubt; inactive = no such curve, though single readings can be large; an effect the other way counts as inactive or inconclusive.

How did COc1cccc(CNS(=O)(=O)c2cc(Br)ccc2Br)c1 do in these assays?
TDP1 cell CPT: inconclusive; TDP1 cell noCPT: inconclusive; HT1080NT lethal: inactive; IL1B secr inh: inactive; HT1080 IDH1KD tx: inactive

Results for O=C1C=CC(=O)c2c(O)c(N3CCN(CCO)CC3)c(Cl)c(O)c21 ?
TDP1 cell CPT: 0.581µM; TDP1 cell noCPT: 0.581µM; HT1080NT lethal: 5.8µM; IL1B secr inh: -73.4; HT1080 IDH1KD tx: 5.17µM

What do the screens show for `Cc1ccc(CN=c2c([N+](=O)[O-])nn(-c3ccc4c(c3)OCCO4)n2O)cc1`?
TDP1 cell CPT: inconclusive; TDP1 cell noCPT: 23µM; HT1080NT lethal: inactive; IL1B secr inh: inactive; HT1080 IDH1KD tx: inactive

What do the screens show for `CCc1c(C2(O)CCCCC2)[nH]c2ccc(C(F)(F)F)cc12`?
TDP1 cell CPT: 18µM; TDP1 cell noCPT: inconclusive; HT1080NT lethal: inconclusive; IL1B secr inh: -52; HT1080 IDH1KD tx: inactive

How did Cc1ccc(NC(=O)CN(C)C(=O)COc2cccc3cccnc23)cc1 do in these assays?
TDP1 cell CPT: 3.66µM; TDP1 cell noCPT: 2.91µM; HT1080NT lethal: inactive; IL1B secr inh: inactive; HT1080 IDH1KD tx: inactive

Results for c1ccc(CN2C3=NCCN3c3ccccc32)cc1 ?
TDP1 cell CPT: inactive; TDP1 cell noCPT: inactive; HT1080NT lethal: inactive; IL1B secr inh: inactive; HT1080 IDH1KD tx: inactive

What do the screens show for `CC(=O)N1CCN(C2=Nc3cccc4cccc2c34)CC1`?
TDP1 cell CPT: inactive; TDP1 cell noCPT: inactive; HT1080NT lethal: inactive; IL1B secr inh: -65.8; HT1080 IDH1KD tx: inactive[9.24 µM]

Results for Cn1ncc2cc3c(Nc4ccc(Cl)cc4)cccc3nc21 ?
TDP1 cell CPT: 21µM; TDP1 cell noCPT: 12µM; HT1080NT lethal: inconclusive; IL1B secr inh: inactive; HT1080 IDH1KD tx: inconclusive

What do the screens show for `COCCCNC(NC(=O)c1ccc(Cl)cc1)C(Cl)(Cl)Cl` (stereo not given)?
TDP1 cell CPT: inconclusive; TDP1 cell noCPT: 16µM; HT1080NT lethal: inactive; IL1B secr inh: inactive; HT1080 IDH1KD tx: inactive

Results for O=C(c1ccc2c(=O)n(CCc3ccccc3)c(=O)[nH]c2c1)N1CCN(c2ccc(Cl)cc2)CC1 ?
TDP1 cell CPT: 16µM; TDP1 cell noCPT: 18µM

What do the screens show for `CC1CCN(c2c(NCc3ccc(C(=O)N4CCc5ccccc54)cc3)c(=O)c2=O)CC1`?
TDP1 cell CPT: 5.17µM; TDP1 cell noCPT: 5.8µM; HT1080NT lethal: 5.17µM; IL1B secr inh: inactive; HT1080 IDH1KD tx: 4.11µM

Results for CN(Cc1cccc(Cl)c1Cl)c1ccc(S(=O)(=O)N2CCCCC2)cc1[N+](=O)[O-] ?
TDP1 cell CPT: inconclusive; TDP1 cell noCPT: 21µM; HT1080NT lethal: inactive; IL1B secr inh: inactive; HT1080 IDH1KD tx: inactive

What do the screens show for `Cn1c(=O)n(C)c2cc(N3CCOCC3)c(NC(=O)c3ccccc3Br)cc21`?
TDP1 cell CPT: inconclusive; TDP1 cell noCPT: inactive

What do the screens show for `NC(=O)[C@H]1CC2(CC(c3cccc(NC(=O)COc4ccc(Cl)cc4)c3)=NO2)CN1C(=O)c1ccccc1C(=O)c1ccccc1` (stereo not given in full)?
TDP1 cell CPT: 20.6µM; TDP1 cell noCPT: 18.4µM; HT1080NT lethal: inactive; IL1B secr inh: inconclusive; HT1080 IDH1KD tx: inactive

Results for O=C(Nc1ccc2c(c1)OCCO2)C(CCc1ccccc1)N(Cc1ccccc1)Cc1ccccc1 (stereo not given) ?
TDP1 cell CPT: inconclusive; TDP1 cell noCPT: inconclusive; HT1080NT lethal: inactive; IL1B secr inh: inactive; HT1080 IDH1KD tx: inactive

What do the screens show for `CCOC(CNC(=O)C1CCN(S(=O)(=O)c2ccc3nc4c(c(C(=O)O)c3c2)CCCCC4)CC1)OCC`?
TDP1 cell CPT: inactive; TDP1 cell noCPT: inactive; HT1080NT lethal: inactive; IL1B secr inh: inactive; HT1080 IDH1KD tx: inactive

What do the screens show for `O=C(Nc1ccccc1Oc1ccccc1)C1CCCC1`?
TDP1 cell CPT: inactive; TDP1 cell noCPT: inactive; HT1080NT lethal: inactive; IL1B secr inh: inactive; HT1080 IDH1KD tx: inactive

How did Oc1ccccc1C1CC(c2cccs2)=NC(c2cccc(Br)c2)N1 (stereo not given) do in these assays?
TDP1 cell CPT: 15µM; TDP1 cell noCPT: 21µM; HT1080NT lethal: inconclusive; IL1B secr inh: inactive; HT1080 IDH1KD tx: inconclusive
